Results on 99 compounds are retold here after PubChem BioAssay AID1628 (Sanford-Burnham Center for Chemical Genomics, 2009).

Among all 190,000 compounds or so, about 930 (0.49%) were called active.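 Rule for the calls: active = z-score of insulin promoter reporter brightness in nuclei below -3 at 5 µM, with at least 500 cells counted; inconclusive = wells with under 500 cells, flagged as toxic or sparse; inactive = the rest.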 This is one part of the list. Results with a measured potency or affinity are listed apart.

This assay can be described thus: decrease of insulin promoter-GFP reporter – imaging, high-content screening, mouse beta cells (AID 1628). The settings on record: MIN6 insulin promoter GFP reporter, at 5 µM, hits give low values.
For `Cc1ccc(-n2c(C)nc3oc4ccccc4c(=O)c3c2=O)cc1`, the z-score was 3.88 (inactive).

Regarding `Cc1ccc2nc(NCCC(=O)O)nc(-c3ccccc3)c2c1`, the z-score was 4.16 (inactive).

As to `CCOC(=O)c1nnn(-c2nonc2N)c1-c1ccc(OCC)cc1`, the z-score was 3.82 (inactive).

Regarding `CCOc1ccccc1CNC(=O)c1cn(C)c(=O)c2c1c1ccccc1n2C`, the z-score is 1.59 (inactive).

`S=c1[nH]c2ccc(Cl)cc2[nH]1`: the z-score was 1.33 (inactive).

Consider `CCCOc1ccc(-c2nn(-c3ccccc3)cc2/C=C2\SC(=S)N(C3CCS(=O)(=O)C3)C2=O)cc1` (centres undefined), for which the z-score was 4.83 (inactive).

For `CCCCSc1ncc(C(=O)OCC)c(N)n1`, the z-score is 2.51 (inactive).

As for `Cc1nn(-c2c(Cl)cc(Cl)cc2Cl)c(=O)c2ccccc12`, the z-score is 3.38 (inactive).

Consider `CC(C)NC(=O)/C(C#N)=C/c1ccc(N(C)C)o1`, for which the z-score was 9.4 (inactive).

For the compound `CN1/C(=C\C=C2/SC(=S)NC2=O)C(C)(C)c2ccccc21`, the z-score is 13.4 (inactive).

For `COc1ccc(N(C)S(=O)(=O)c2cccc(C(=O)Nc3nc4ccccc4[nH]3)c2)cc1`, the z-score is -3.07 (active).

Turning to `Cc1ccc(NC(=O)CCl)c(C)c1`, the z-score is 3.51 (inactive).

For `CC1(C)NC(=O)N(CCCCOc2ccc3c(c2)CCC3)C1=O`, the z-score was -1.15 (inactive).

On to `COc1cc(C(Nc2ccc3c(c2)OCO3)C(=O)NC2CCCCC2)cc(OC)c1OC` (centres undefined), for which the z-score was -3.78 (active).

`CC1CCc2nc3ccccc3c(C(=O)OCC(=O)N3CCc4ccccc43)c2C1` (centres undefined): the z-score was -7.27 (active).

On to `CCc1ccc(NC(=O)c2c(C(=O)Nc3ccccc3)sc3nc(C)cc(=O)n23)cc1`, for which the z-score was -3.57 (active).

Consider `CCN(CC)c1ccc(C=C(c2nnnn2-c2ccccc2)c2nnnn2-c2ccccc2)cc1`, for which the z-score was 4.4 (inactive).

With `CC(C)N1CC=C2C(C#N)=C(N)C(C#N)(C#N)[C@H](c3ccoc3)[C@H]2C1`, the z-score was 9.66 (inactive).

Regarding `COc1cc(S(=O)(=O)N2CCOCC2)ccc1NC(=O)COC(=O)C12CC3CC(CC(C3)C1)C2`, the z-score was 3.88 (inactive).

`O=C(CSc1ncccn1)NC(=O)c1ccccc1`: the z-score was 0.73 (inactive).

For the compound `Cc1ccc(/C=C/C(=O)O)cc1S(=O)(=O)NCCO`, the z-score is -4.14 (active).

For the compound `CN(C)C(=S)N=Nc1[nH]c2ccccc2c1O`, the z-score is -5.59 (active).

For `COC(=O)c1ccc(COc2ccc3c(C)c(C)c(=O)oc3c2)o1`, the z-score is 3.49 (inactive).

As for `COc1cc2c(cc1OC)C(C)=NCC2`, the z-score was 0.45 (inactive).

`CCOc1cccc(-c2nnc3sc(-c4cc(OC)c(OC)c(OC)c4)nn23)c1`: the z-score is -3.61 (active).

In the case of `CC(=O)N1CCc2cc(Br)cc(S(=O)(=O)CCC(=O)Nc3c(C)n(C)n(-c4ccccc4)c3=O)c21`, the z-score is 2.32 (inactive).

Take `FC(F)(F)c1cccc(N2CCN(Cc3cccnc3)CC2)c1`: the z-score is -4.71 (active).

In the case of `COc1cccc2sc(NNC(=O)C3=COCCO3)nc12`, the z-score is 5.68 (inactive).

As for `Nc1c(C(=O)c2ccccc2)sc2nsc(SCCN3CCCC3)c12`, the z-score was 6.03 (inactive).

As to `O=C1Nc2ccc(NS(=O)(=O)c3cccs3)c3cccc1c23`, the z-score is 1.61 (inactive).

With `Cc1cc(NC(=O)/C(C#N)=C/c2ccc(-c3ccc(SC(F)F)cc3)o2)n(-c2ccccc2)n1`, the z-score is 3.43 (inactive).

As to `C=C(C)c1cccc(C(C)(C)NC(=O)NCC2COCCO2)c1` (centres undefined), the z-score was 0.86 (inactive).

With `CN(c1cccc(Cl)c1)S(=O)(=O)c1cccc(C(=O)NC2=NCCS2)c1`, the z-score is 3.48 (inactive).

As for `CCOC(=O)/C(=C/C=C1\Sc2cc(OCC)c(OCC)cc2N1CC)C(C)=O`, the z-score was 16.2 (inactive).

For `NC(=O)c1cc2ccc(O)cc2oc1=NCc1ccccc1`, the z-score is 6.96 (inactive).

Regarding `CCOC(=O)c1sc2nc(CSc3ccccc3Cl)[nH]c(=O)c2c1C`, the z-score is 1.87 (inactive).

Regarding `COc1ccccc1N1CCN(C/C(O)=C(\C#N)c2nc(-c3ccccc3)cs2)CC1`, the z-score was 3.2 (inactive).

In the case of `COc1ccc(NC(=O)/C(C#N)=C\c2ccc(N3CCOCC3)o2)cc1`, the z-score is 3.17 (inactive).

With `COc1ccc(-c2nnn(CC(=O)N(CCO)C(C(=O)NC3CCCC3)c3ccc(F)cc3)n2)cc1` (centres undefined), the z-score is 3.28 (inactive).

Turning to `CC1CCN(S(=O)(=O)c2ccc3c(c2)c(=O)c(C(=O)N2CCCCC2)cn3C)CC1`, the z-score is 4.9 (inactive).

For the compound `COC(=O)c1nc2ccccn2c1F`, the z-score was 2.02 (inactive).

For `CCN(CC)c1ccc(/C=C(\C#N)C(=O)c2ccc(Br)cc2)cc1`, the z-score is 3.66 (inactive).

Turning to `Cc1nc2ccc(NC(=O)c3cc(S(=O)(=O)N4CCOCC4)ccc3C)cc2s1`, the z-score was -3 (active).

With `CCc1ccc2[nH]c(=O)c(CN(Cc3ccc4c(c3)OCO4)Cc3nnnn3C3CCCC3)cc2c1`, the z-score was -5.41 (active).

For the compound `Nc1c(C(=O)NC2CCCC2)sc2nc(-c3cccs3)ccc12`, the z-score was 3.89 (inactive).

On to `CCCN1C(=O)/C(=C/c2c(NCCCOCC)nc3c(C)cccn3c2=O)SC1=S`, for which the z-score was 5.71 (inactive).

As for `O=C(COC(=O)c1cc(S(=O)(=O)N2CCOCC2)ccc1O)NCC1CCCO1` (centres undefined), the z-score is 3.77 (inactive).

Take `Cc1[nH]c2ccccc2c1/C=N/Nc1ccc([N+](=O)[O-])cc1`: the z-score was 13.9 (inactive).

`O=C1S/C(=C\c2ccc(N3CCOCC3)o2)C(=O)N1Cc1c(F)cccc1Cl`: the z-score was 14.9 (inactive).

With `N#Cc1cc([N+](=O)[O-])ccc1N1CCCC1`, the z-score was -5.65 (active).

On to `CCc1ccc(NC(=O)c2cc(C(C)C)on2)cc1`, for which the z-score is 3.36 (inactive).

As to `Cc1cc(C)n(-c2ccc(OCC(=O)O)nn2)n1`, the z-score was 3.33 (inactive).

Take `C/C(=N\NC(=O)c1cccc(N/N=C(\C)c2cc(O)ccc2O)c1)c1cc(O)ccc1O`: the z-score is -4.19 (active).

`COc1cccc(NC(=O)CSc2nc3ccccc3c(=O)n2CCCC(=O)N2CCCC2)c1`: the z-score was -4.63 (active).

`O=C(Nc1ccc(Br)cc1)C(c1ccccc1)c1ccccc1`: the z-score was -0.28 (inactive).

For `CCOC(=O)C1C(=O)CC(C)(O)C(C(=O)OCC)C1c1ccccc1` (centres undefined), the z-score is 0.91 (inactive).

For the compound `c1cncc(-c2nc(NCc3ccco3)c3ccccc3n2)c1`, the z-score is -3.11 (active).

Take `Cc1ccn2c(-c3csc(NCc4ccco4)n3)c(C)nc2c1`: the z-score is -6.24 (active).

On to `C=CCSc1nnc(C)c(/C=C/Nc2ccc(Cl)cc2)n1`, for which the z-score was 5.19 (inactive).

`CCc1c(C(=O)NC2CCCCC2)[nH]c(C)c1C(C)=O`: the z-score was 3.85 (inactive).

`Cc1cc2nc3c(=O)n(C4CCCCC4)c(=O)[nH]c3nc2cc1N`: the z-score was 7.94 (inactive).

In the case of `CCCN1C(=O)/C(=C/c2c(N3CCNC(=O)C3CC(=O)OCC)nc3c(C)cccn3c2=O)SC1=S` (centres undefined), the z-score was 12.1 (inactive).

`CCOc1ccc(OCC)c(-c2c(=O)n(OCc3ccc(Cl)cc3)c3ccccc3[n+]2[O-])c1`: the z-score was 3.34 (inactive).

Consider `Cc1cc(F)c(F)c(C(=O)N2CCOCC2)c1`, for which the z-score was 1.59 (inactive).

On to `COc1cc(OC)c(-c2c3cc(O)c(=O)cc-3oc3cc(O)c(O)cc23)cc1OC`, for which the z-score is 11.4 (inactive).

As for `CC(=O)OCC(=O)c1c[nH]c2ccccc12`, the z-score is 0.26 (inactive).

With `O=C(NCCN1CCN(Cc2ccc([N+](=O)[O-])cc2)CC1)C(=O)Nc1ccccc1`, the z-score is -3.53 (active).

For the compound `O=c1c(N2CCOCC2)c(N2CCOCC2)c1=O`, the z-score is 3.02 (inactive).

In the case of `COc1ccc(CNC(=O)/C=C/c2ccco2)cc1OC`, the z-score is 1.08 (inactive).

On to `COc1cc([N+](=O)[O-])ccc1-c1ccc(/C=N/NC(N)=O)o1`, for which the z-score was 3.33 (inactive).

Regarding `CN(C)c1ccc(/C=C/c2ccc3ccccc3n2)cc1`, the z-score is 7.29 (inactive).

As to `Cn1c(C(=O)N2CCC(C(=O)N3CCN(Cc4ccc5c(c4)OCO5)CC3)CC2)cc2sccc21`, the z-score is 4.67 (inactive).

On to `Cc1cc(=O)oc2cc(OCC(=O)OCC(=O)NC3CC3)ccc12`, for which the z-score is 3.8 (inactive).

As to `Cc1ccccc1C(=O)N1CCc2ccccc2C1`, the z-score was 3.99 (inactive).

Consider `CCN(CC)S(=O)(=O)c1cccc(S(=O)(=O)c2cccc(S(=O)(=O)N(CC)CC)c2)c1`, for which the z-score is -4.75 (active).

`CCn1c2ccccc2c2nnc(SCC(=O)Nc3cc(C)on3)nc21`: the z-score was 3.98 (inactive).

Turning to `NC(=O)CC[C@@H]1NC(=O)[C@@H]2CCCN2C(=O)c2cc([N+](=O)[O-])cc(I)c2NCCCC[C@@H](C(=O)NC(CC(=O)O)C(N)=O)NC1=O` (some centres undefined), the z-score was -4.71 (active).

As to `Brc1ccc2oc3c(N4CCOCC4)ncnc3c2c1`, the z-score is -0.34 (inactive).

For the compound `COc1ccc(S(=O)(=O)N2CCN(c3ncnc4c(-c5ccccc5)nsc34)CC2)cc1`, the z-score was -3.2 (active).

Turning to `c1ccc(-c2cnn3c(-c4ccccc4)c(-c4ccccc4)nc3n2)cc1`, the z-score is 17 (inactive).

On to `O=[N+]([O-])c1ccc(-c2ccc(/C=N/Nc3nc(N4CCCCC4)nc(N4CCCCC4)n3)o2)cc1`, for which the z-score was 5.14 (inactive).

As for `Cc1ccc(-c2cn3nc(-c4ccccc4)c(-c4ccccc4)nc3n2)cc1`, the z-score is 8.16 (inactive).

Take `CCOC(=O)CCNC(=O)CNC(=O)OCc1ccccc1`: the z-score was -4.19 (active).

For the compound `CCn1cc(C(=O)O)c(=O)c2cnc(N3CCN(C(=O)Nc4cccc5ccccc45)CC3)nc21`, the z-score was -5.9 (active).

Consider `CCn1cc(C(=O)NCCN(C)CCc2ccccc2)c(=O)c2cc(S(=O)(=O)N(C)C)ccc21`, for which the z-score is 3.87 (inactive).

Regarding `Cc1ccc(S(=O)(=O)c2cccc(S(=O)(=O)N3CCCC3)c2)cc1S(=O)(=O)N1CCCC1`, the z-score is 3.05 (inactive).

Turning to `CCOc1ccc(-n2c(SCC(=O)NC(C)CC)nc3n[nH]c(C)c3c2=N)cc1` (centres undefined), the z-score is 3 (inactive).

`CCc1nnc(NC(=O)CCC(=O)NCc2ccccc2OC)s1`: the z-score is 4.05 (inactive).

As for `CCCN1C(=O)/C(=C/c2c(N3CCNC(=O)C3CC(=O)OC)nc3c(C)cccn3c2=O)SC1=S` (centres undefined), the z-score was 6.46 (inactive).

As to `O=S(=O)(Nc1cc2nc3ccccc3nc2n1Cc1ccccc1)c1ccc(Cl)cc1`, the z-score is 15.3 (inactive).

Consider `Cn1cc(/C=C2\SC(=S)N(NC(=O)c3ccccc3Cl)C2=O)c2ccccc21`, for which the z-score was 7 (inactive).

`COCCn1c(C)cc(C(=O)CSc2ncnc3sc4c(c23)CCC4)c1C`: the z-score was -8.03 (active).

For the compound `c1ccc2c(c1)[nH]c1c(NCC3CCCO3)ncnc12` (centres undefined), the z-score was -3.45 (active).

In the case of `COc1cccc(C2=N/C(=C\N(C)C)C(=O)O2)c1`, the z-score was 0.86 (inactive).

Turning to `Cc1ccc(-n2nnnc2SC(C)C(=O)NCC(=O)Nc2ccc(F)c(F)c2F)c(C)c1` (centres undefined), the z-score was -4.63 (active).

On to `c1ccc2c(c1)CCN(CCCNc1nc3ccccc3n3cnnc13)C2`, for which the z-score is -3.05 (active).

Consider `CCCN1C(=O)/C(=C/C=C2\N(CC)c3ccccc3C2(C)C)SC1=S`, for which the z-score is 12.5 (inactive).

With `CCCCCn1nc(-c2ccccc2)c2nc3ccccc3nc21`, the z-score is 4.99 (inactive).

With `Cc1cc(C)nc(NC2=NCC(=O)N2c2ccc(Cl)cc2)n1`, the z-score was -3.4 (active).
